The whole screen tested about 5,500 compounds, of which about 2,000 (36%) were called active. Roughly 18% stayed inconclusive and do not appear here. Cut-off read from the data, not from the text of the source: active = normalized growth mostly below about 0.91 (no sharp cut-off); inconclusive = no clear call, values can overlap the other calls; inactive = mostly above about 0.92. The list shows a part of the results.
Experiment: chemical genetic growth profiling, strain panel (AID 1159580);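 note: tested at 20 µM; growth read once vehicle control cultures reached saturation at 30 °C; 1 = growth at the plate median or of vehicle wells; lower values mean less growth of the strain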
Conditions: S. cerevisiae deletion strains, growth OD

Measured: normalized growth

CC1=NN(c2ccccc2)C(=O)C1
inactive: locus YAL021C, strain ccr4, active compounds read low 0.982 | locus YAL026C, strain drs2, active compounds read low 0.959 | locus YAL030W, strain snc1, active compounds read low 0.998 | locus YBL061C, strain skt5, active compounds read low 0.987 | locus YBR009C, strain hhf1, active compounds read low 0.936 | locus YBR021W, strain FUR4, active compounds read low 0.993 | locus YBR023C, strain chs3, active compounds read low 0.983 | locus YBR171W, strain sec66, active compounds read low 0.994 | locus YBR229C, strain ROT2, active compounds read low 0.978 | locus YBR231C, strain swc5, active compounds read low 0.979 | locus YBR279W, strain paf1, active compounds read low 0.979 | locus YCL011C, strain gbp2, active compounds read low 0.98 | locus YCL016C, strain dcc1, active compounds read low 0.965 | locus YCL029C, strain bik1, active compounds read low 0.982 | locus YCL061C, strain MRC1, active compounds read low 0.985 | locus YCL069W, strain vba3, active compounds read low 0.986 | locus YCR088W, strain abp1, active compounds read low 0.993 | locus YDL005C, strain med2, active compounds read low 0.975 | locus YDL035C, strain GPR1, active compounds read low 0.955 | locus YDL040C, strain nat1, active compounds read low 0.978 | locus YDL074C, strain BRE1, active compounds read low 0.912 | locus YDL101C, strain DUN1, active compounds read low 0.957 | locus YDL134C, strain PPH21, active compounds read low 0.971 | locus YDL185W, strain tfp1, active compounds read low 0.976 | locus YDL192W, strain arf1, active compounds read low 0.918 | locus YDR001C, strain nth1, active compounds read low 0.994 | locus YDR069C, strain doa4, active compounds read low 0.969 | locus YDR101C, strain arx1, active compounds read low 1.01 | locus YDR137W, strain rgp1, active compounds read low 0.899 | locus YDR159W, strain sac3, active compounds read low 0.957 | locus YDR162C, strain NBP2, active compounds read low 0.925 | locus YDR195W, strain ref2 1 | locus YDR297W, strain sur2, active compounds read low 0.983 | locus YDR334W, strain swr1, active compounds read low 0.992 | locus YDR335W, strain msn5, active compounds read low 0.99 | locus YDR388W, active compounds read low 0.958 | locus YDR502C, strain sam2, active compounds read low 0.934 | locus YEL003W, strain gim4, active compounds read low 0.97 | locus YEL037C, strain rad23, active compounds read low 0.994 | locus YEL061C, strain CIN8 (second series), active compounds read low 0.988 | locus YEL061C, strain CIN8, active compounds read low 0.992 | locus YER015W, strain faa2, active compounds read low 0.987 | locus YER016W, strain bim1, active compounds read low 0.99 | locus YER110C, active compounds read low 0.98 | locus YER111C, strain swi4, active compounds read low 0.989 | locus YER155C, strain BEM2 (second series), active compounds read low 0.917 | locus YER155C, strain BEM2, active compounds read low 0.991 | locus YER167W, strain BCK2, active compounds read low 0.952 | locus YFR010W, strain ubp6, active compounds read low 0.983 | locus YGL078C, strain dbp3, active compounds read low 0.98 | locus YGL086W, strain mad1, active compounds read low 0.955 | locus YGL167C, strain pmr1, active compounds read low 0.982 | locus YGL173C, strain kem1, active compounds read low 0.974 | locus YGL227W, strain vid30, active compounds read low 0.995 | locus YGL240W, strain doc1, active compounds read low 0.952 | locus YGL248W, strain PDE1, active compounds read low 0.963 | locus YGL253W, strain hxk2, active compounds read low 0.976 | locus YGR135W, strain pre9, active compounds read low 0.914 | locus YGR252W, strain gcn5, active compounds read low 0.867 | locus YHR013C, strain ard1, active compounds read low 0.881 | locus YHR027C, strain rpn1, active compounds read low 0.985 | locus YHR030C, strain SLT2, active compounds read low 0.987 | locus YHR079C, strain IRE1 (second series), active compounds read low 0.981 | locus YHR094C, strain hxt1, active compounds read low 0.982 | locus YHR129C, strain ARP1, active compounds read low 0.972 | locus YHR142W, strain chs7, active compounds read low 0.972 | locus YHR200W, strain rpn10, active compounds read low 0.975 | locus YIL066C, strain RNR3, active compounds read low 0.929 | locus YIL073C, strain SPO22, active compounds read low 0.898 | locus YIR030C, strain dcg1, active compounds read low 0.978 | locus YJL092W, strain hpr5, active compounds read low 0.985 | locus YJL095W, strain BCK1 (second series), active compounds read low 0.983 | locus YJL095W, strain BCK1, active compounds read low 0.935 | locus YJL115W, strain asf1, active compounds read low 0.983 | locus YJL129C, strain trk1, active compounds read low 0.985 | locus YJL134W, strain LCB3, active compounds read low 0.981 | locus YJL154C, strain vps35, active compounds read low 0.997 | locus YJL164C, strain tpk1, active compounds read low 0.973 | locus YJL166W, strain qcr8, active compounds read low 0.949 | locus YJL168C, strain set2, active compounds read low 0.993 | locus YJL187C, strain SWE1 (second series), active compounds read low 0.986 | locus YJL187C, strain SWE1, active compounds read low 0.983 | locus YJR043C, strain POL32, active compounds read low 0.998
active: locus YDR318W, strain mcm21, active compounds read low 0.904 | locus YDR392W, strain spt3, active compounds read low 0.609 | locus YIL125W, strain kgd1, active compounds read low 0.93

Reference: PubChem BioAssay AID1159580 (chemical genetic matrix, 2015)
